Compounds with a hit are over-represented: about 19% of the library has one in this group of screens.
IL-1B inflam inh – qHTS for Inhibitors of Inflammasome Signaling: IL-1-beta AlphaLISA Primary Screen | hit rate 4.7% among 360,000 | THP-1 LPS/ATP IL-1B secretion, AlphaLISA, 16 h; hits give low values | activity change, % at 57.5 µM; in the data active = activity change below about -50%; inconclusive = mostly about -30% to -49%; also: % is scaled to controls: 0 for no effect and ±100 for the full control effect
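Secreted IL-1B measured by AlphaLISA bead assay after 16 h compound exposure of THP-1 cells; compounds (final up to 57.5 uM) added 1 h before LPS (250 ng/mL) and ATP (1.25 mM) stimulation; lower signal means less secretion.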
S-ASM inh – Inhibitors of Secretory Acid Sphingomyelinase (S-ASM): qHTS; Potency, µM (top dose mostly 57.5 µM), without a hit: at the top dose activity change, negative = inhibition, actives largely listed as inhibitors; placental ASM, HMU-PC fluorogenic substrate, 60 min; hit rate 0.006% among 340,000; Sphingomyelin phosphodiesterase (Homo sapiens), P17405; AID 504937, 2011; also: potency is read from the fitted curve at half-maximal effect
Target sequence (P17405 47-631 limits assumed): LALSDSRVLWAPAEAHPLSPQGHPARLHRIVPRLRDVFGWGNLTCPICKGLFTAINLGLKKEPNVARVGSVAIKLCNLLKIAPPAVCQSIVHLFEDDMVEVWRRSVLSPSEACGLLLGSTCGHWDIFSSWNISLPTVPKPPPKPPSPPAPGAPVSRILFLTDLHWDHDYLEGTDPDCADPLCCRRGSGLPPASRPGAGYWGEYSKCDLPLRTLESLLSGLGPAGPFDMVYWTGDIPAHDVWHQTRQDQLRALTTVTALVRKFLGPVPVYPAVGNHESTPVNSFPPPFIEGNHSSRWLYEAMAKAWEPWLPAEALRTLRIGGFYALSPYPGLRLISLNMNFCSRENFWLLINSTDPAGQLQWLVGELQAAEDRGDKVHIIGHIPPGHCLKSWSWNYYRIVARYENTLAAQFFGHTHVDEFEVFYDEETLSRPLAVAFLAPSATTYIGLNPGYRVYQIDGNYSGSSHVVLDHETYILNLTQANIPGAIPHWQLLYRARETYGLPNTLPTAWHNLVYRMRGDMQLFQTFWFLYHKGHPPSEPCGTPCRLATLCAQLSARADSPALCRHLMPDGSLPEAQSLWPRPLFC
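HMU-PC0 cleavage (9 uM final) by human placental ASM, 60 min at 37 °C following 10 min compound exposure at RT; stopped at pH 10, fluorescence Ex 386/Em 447 nm.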
TGFb SMAD3 inh – qHTS for Inhibitors of TGF-b; HepG2 CAGA-GFP TGF-b/SMAD3 reporter, GFP fluorescence, 18 h; TGF-beta stimulated, 500 pg/mL final; Potency, µM (top dose mostly 46.1 µM), for the others: at the top dose activity, negative = inhibition, most hits filed as inhibitors; hit rate 1.2% among 410,000; AID 588855, 2011; also: potency is read from the fitted curve at half-maximal effect; % is scaled to controls: 0 for no effect and ±100 for the full control effect; nearly all actives have a fitted effect of over 65% in size
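Per well, imaged GFP fluorescence of HEPG2 CAGA-GFP cells gives the signal; cells get compound, then TGF-beta (500 pg/mL final), 18 h at 37 degrees C; %Activity versus -TGF-beta and +DMSO controls.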
DT40 TDP1 CPT – qHTS for Inhibitors of human tyrosyl-DNA phosphodiesterase 1 (TDP1): qHTS in cells in presence of CPT; chicken DT40 Tdp1-/-;hTDP1 cells + 20 nM CPT, ATP luminescence, 48 h; hit rate 12% among 420,000; Potency, µM (highest dose often 46.2 µM), for the others: top-dose activity change, negative = growth inhibition, hits mostly inhibitors; also: potency is read from the fitted curve at half-maximal effect; % is scaled to controls: 0 for no effect and ±100 for the full control effect; nearly all actives have a fitted effect of over 55% in size
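Chicken DT40 Tdp1-/- cells complemented with human TDP1, 400 cells/well, exposed to compounds plus 20 nM camptothecin for at least 48 h at 37 C; viability read as ATP content by CellTiter-Glo luminescence.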
DT40 TDP1 no CPT – qHTS for Inhibitors of human tyrosyl-DNA phosphodiesterase 1 (TDP1): qHTS in cells in absence of CPT | hit rate 15% among 420,000 | Potency, µM (series often up to 46.2 µM), for inactives: at the top dose activity change, negative = growth inhibition, hits mostly inhibitors | DT40 Tdp1-/- hTDP1 cells, no CPT, ATP luminescence, 48 h; also: potency is read from the fitted curve at half-maximal effect; % is scaled to controls: 0 for no effect and ±100 for the full control effect; nearly all actives have a fitted effect of over 55% in size
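Luminescent ATP content (CellTiter-Glo) served as the growth readout. Knockout chicken DT40 cells expressing human TDP1 were exposed to compounds without camptothecin for a minimum 48 hr at 37 °C.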
HepG2 viability – qHTS for Inhibitors of TGF-b: Cytotox Counterscreen; HepG2 CAGA-GFP viability, ATP luminescence, 18 h; hit rate 0.76% among 410,000; Potency, µM (series often up to 46.1 µM), for inactives: at the top dose activity change, negative = cytotoxicity, usual class: cytotoxic; AID 588856, 2011; also: potency is read from the fitted curve at half-maximal effect
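CellTiter-Glo luminescence gave cytotoxicity after 18 hours at 37 degrees C. The cells were HepG2 CAGA-GFP in 1% FBS DMEM, stimulated with 500 pg/mL TGF-beta after compound addition. %Activity was normalised to no-cell wells (complete cell-killing) and DMSO (no toxicity), and curves were fitted and classified.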
The depositor's hits bear a star. Unless noted, calls follow the shape of the dose curve; as a rule, active = well fitted curve in the direction sought with a large enough effect; inconclusive = small, poorly fitted or top-dose-only effect, or another doubt; inactive = no such curve, though single readings can be large; an effect the other way counts as inactive or inconclusive.

For N#CCCN(Cc1ccccc1)C(C(=O)NC1CCCCC1)c1cc2ccccc2o1 (stereo unspecified) the results were IL-1B inflam inh 33.2, TGFb SMAD3 inh 12.6µM*, DT40 TDP1 CPT 20.6µM*, DT40 TDP1 no CPT 18.4µM* and HepG2 viability 2.9%.
Screening Cc1ccc(NC(=O)CCCN2C(=O)COc3ccc(C)cc32)c(C)c1 returned DT40 TDP1 CPT inconclusive, DT40 TDP1 no CPT 11.6µM* and HepG2 viability -35.7%.
CC(C)(C)c1ccc(-c2nc(SCC(=O)Nc3ccccc3F)n3[nH]c(=O)cc3n2)cc1 was read as TGFb SMAD3 inh -21.3%, DT40 TDP1 CPT inconclusive, DT40 TDP1 no CPT inconclusive and HepG2 viability -23.9%.
Screening CCN(c1ccccc1)S(=O)(=O)c1cc(C(=O)NCC(c2ccc(OC)cc2)N(C)C)ccc1C (stereo unspecified) returned IL-1B inflam inh -74.2*, S-ASM inh 6.6%, TGFb SMAD3 inh inconclusive, DT40 TDP1 CPT inconclusive, DT40 TDP1 no CPT 16.4µM* and HepG2 viability -23.0%.
Screening CCO[C@H]1OC(C(=O)N2CCN(Cc3ccccc3)CC2)=C[C@@H](C)[C@@H]1CCCO returned IL-1B inflam inh 9.5, S-ASM inh 0.0%, TGFb SMAD3 inh 6.3%, DT40 TDP1 CPT inconclusive, DT40 TDP1 no CPT inconclusive and HepG2 viability 5.9%.
Screening Cc1ccc(-n2ncc(C(=O)NCCN3CCCC3)c2C2CCN(C(=O)OC(C)(C)C)CC2)cc1C returned TGFb SMAD3 inh 0.0%, DT40 TDP1 CPT 16.4µM*, DT40 TDP1 no CPT inconclusive and HepG2 viability -37.7%.
`COC(=O)c1[nH]c2ccc(Br)cc2c1NC(=O)CN1CCCc2ccccc21` gave IL-1B inflam inh -52.9*, S-ASM inh -18.4%, TGFb SMAD3 inh -25.2%, DT40 TDP1 CPT 20.6µM*, DT40 TDP1 no CPT 18.4µM* and HepG2 viability -27.1%.
For Cn1ncc2c(N3CCOCC3)ncnc21 the results were IL-1B inflam inh -10.8, S-ASM inh 1.7%, TGFb SMAD3 inh 34.2%, DT40 TDP1 CPT -24.8%, DT40 TDP1 no CPT -17.6% and HepG2 viability -24.8%.
For COc1ccc(Nc2ncc3c(n2)CC(c2ccc(OC)cc2)CC3=O)cc1 (stereo unspecified) the results were IL-1B inflam inh -28.5, S-ASM inh -15.0%, TGFb SMAD3 inh -10.9%, DT40 TDP1 CPT inconclusive, DT40 TDP1 no CPT 11.6µM* and HepG2 viability -1.9%.
Screening Cn1c2ccccc2c2cnn(CC(=O)NCCCN3CCN(c4ccccc4F)CC3)c(=O)c21 returned IL-1B inflam inh -21.5, S-ASM inh -0.7%, TGFb SMAD3 inh inconclusive, DT40 TDP1 CPT inconclusive, DT40 TDP1 no CPT 14.6µM* and HepG2 viability -17.7%.
Screening Cc1ccc(S(=O)(=O)NC(=O)Nc2nccs2)cc1 returned IL-1B inflam inh 27.6, S-ASM inh 2.9%, TGFb SMAD3 inh -12.6%, DT40 TDP1 CPT 0.8%, DT40 TDP1 no CPT -25.1% and HepG2 viability -0.7%.
For O=C(NCc1ccccc1)C(c1ccc(F)cc1)N(Cc1ccco1)C(=O)c1ccccn1 (stereo unspecified) the results were IL-1B inflam inh -9.2, S-ASM inh -3.3%, TGFb SMAD3 inh -15.9%, DT40 TDP1 CPT inconclusive, DT40 TDP1 no CPT inconclusive and HepG2 viability -7.5%.
Screening Cc1cc(C)n(-c2nc(C)nc(NCc3ccccc3)n2)n1 returned IL-1B inflam inh 15.1, S-ASM inh -0.4%, TGFb SMAD3 inh -30.7%, DT40 TDP1 CPT 25.9µM*, DT40 TDP1 no CPT 18.4µM* and HepG2 viability -14.2%.
`COC(=O)c1cccc(Cn2c(Cl)c(/C=N/NC(=O)c3ccco3)sc2=O)c1` gave IL-1B inflam inh inconclusive, S-ASM inh -5.0%, TGFb SMAD3 inh 1.8%, DT40 TDP1 CPT inconclusive, DT40 TDP1 no CPT 9.2µM* and HepG2 viability -10.9%.
For CN(C)/C=C/C(=O)c1cc(F)cc(C(F)(F)F)c1 the results were IL-1B inflam inh 9.5, S-ASM inh 4.4%, TGFb SMAD3 inh 0.7%, DT40 TDP1 CPT 2.3%, DT40 TDP1 no CPT 1.3% and HepG2 viability -0.3%.
`FC(F)(F)c1cc(NC2CCCCC2)ccn1` gave IL-1B inflam inh 16.5, S-ASM inh 0.6%, TGFb SMAD3 inh -14.6%, DT40 TDP1 CPT -15.8%, DT40 TDP1 no CPT 29.1µM* and HepG2 viability -22.1%.
`CC1Cn2c(C(=O)NCc3ccccc3Cl)cc3cccc(c32)S1` (stereo unspecified) gave TGFb SMAD3 inh -13.5%, DT40 TDP1 CPT inconclusive, DT40 TDP1 no CPT inconclusive and HepG2 viability -19.1%.
CS(=O)(=O)N(CC(=O)N1CCc2ccccc2C1)Cc1ccc(F)cc1 was read as IL-1B inflam inh 1.7, S-ASM inh 6.5%, TGFb SMAD3 inh inconclusive, DT40 TDP1 CPT -11.8%, DT40 TDP1 no CPT -9.4% and HepG2 viability -19.9%.
For COc1cccc(N2CC(NC(=O)c3ccc(S(=O)(=O)N4CCOCC4)cc3)CC2=O)c1 (stereo unspecified) the results were TGFb SMAD3 inh -1.7%, DT40 TDP1 CPT inconclusive, DT40 TDP1 no CPT inconclusive and HepG2 viability 7.1%.
Screening Cn1c(SCc2ccc(Br)cc2)nc2c(c1=O)SCC2 returned IL-1B inflam inh 14.1, S-ASM inh -15.8%, TGFb SMAD3 inh 19.6%, DT40 TDP1 CPT 18.4µM*, DT40 TDP1 no CPT 16.4µM* and HepG2 viability -17.9%.
For O=C(Nc1nccs1)C1Cc2ccccc2CN1S(=O)(=O)c1ccc(F)cc1 (stereo unspecified) the results were IL-1B inflam inh 6.0, S-ASM inh -1.7%, TGFb SMAD3 inh 1.4%, DT40 TDP1 CPT inconclusive, DT40 TDP1 no CPT 14.6µM* and HepG2 viability -25.9%.
CSc1nnc(NC(=O)c2cc(=O)c3cc(C)c(C)cc3o2)s1 was read as TGFb SMAD3 inh -7.4%, DT40 TDP1 CPT 2.3%, DT40 TDP1 no CPT -1.3% and HepG2 viability 10.1%.
COc1ccc(C(O)c2nc(-c3cc4ccccc4o3)cs2)cc1 (stereo unspecified) was read as IL-1B inflam inh 49.0, TGFb SMAD3 inh -16.9%, DT40 TDP1 CPT inconclusive, DT40 TDP1 no CPT inconclusive and HepG2 viability -5.8%.

Screening data as filed in PubChem BioAssay.
